Experimental data from PubChem BioAssay AID1745847 (National Center for Advancing Translational Sciences (NCATS), 2022).
Values joined by “and” are separate entries in the source; they are usually repeats but may differ in a detail not shown here. Identical values can stand only once. Hit rate of the full screen: of about 2,100 compounds, about 670 (32%) were called active. Roughly 50% stayed inconclusive and do not appear here. The list shows a part of the results. Unmarked numbers belong to inactive results. The call rests on the fitted dose curve; in most records, active means well fitted inhibition curve with a large enough effect; inconclusive means small, poorly fitted or top-dose-only effect; inactive means no such curve, though single readings can be large or run the other way.

Assay: CMV-Luciferase Counterscreen for Inhibitors of ATXN expression; further: nearly all actives have a fitted effect of over 55% in size
Conditions: HEK-293 CMV-luciferase reporter, luminescence, 24 h; series mostly up to 57.5 µM
On the % scale 0 is the no-effect control and ±100 the full control effect; potency means the concentration at half of the fitted maximal effect.

Row | SMILES | Potency | activity change, negative = inhibition
1 | Clc1ccc2c(NCc3ccccc3)ccnc2c1 | 8.91 µM (active) | 
2 | NC(Cc1ccc(Cl)cc1)c1csc(Nc2cc(NCCCO)ncn2)n1 (centres undefined) | inactive | 
3 | Cc1cc(C(=O)N/N=C/c2cc(Br)cc(Br)c2OC(=O)c2cccc(F)c2)n[nH]1 | 4.47 µM (active) | 
4 | C=CCc1cccc(/C=N/NC(=O)CCC(=O)Nc2ccc(F)cc2)c1O | 3.98 µM (active) | 
5 | O=C(N/N=C\c1cc(Cl)ccc1O)c1ccc(S(=O)(=O)N2CCCCC2)cc1 | 0.316 µM (active) | 
6 | Cc1ccc(C(=O)N(C)CC(=O)Nc2ccc(Cl)c(C(F)(F)F)c2)cc1S(=O)(=O)N1CCCCC1 | 25.1 µM (active) | 
7 | CCOc1ccc(-n2c(-c3ccccc3)c[n+]3c2CCCCC3)cc1 | 3.55 µM (active) | 
8 | N#Cc1c(Oc2ccc3ccccc3c2)sc(C(=O)c2ccccc2)c1N | 14.1 µM (active) | 
9 | COc1ccc(CC(=O)N/N=C(\C)c2ccccn2)cc1 | 8.91 µM (active) | 
10 | CO[C@@]12[C@@H]3N[C@@H]3CN1C1=C(C(=O)C(N)=C(C)C1=O)[C@@H]2COC(N)=O |  | 10.2% [at 11.4 µM]
11 | C[n+]1c2cc(N)ccc2cc2ccc(N)cc21 | 8.91 µM (active) and 3.55 µM (active) | 
12 | Cc1[nH]c(-c2ccc(F)cc2)cc1C(=O)N1CCN(c2ccc(Cl)cc2)CC1 | 22.4 µM (active) | 
13 | CC1CCCCC1NC(=O)/C(C#N)=C/C=C/c1ccccc1[N+](=O)[O-] (centres undefined) | 3.55 µM (active) | 
14 | O=C(CNC(=O)c1ccc(F)cc1)N/N=C/c1cc(Br)ccc1OC(=O)/C=C/c1ccco1 | 8.91 µM (active) | 
15 | O=C(CN1C(=O)c2ccccc2S1(=O)=O)c1ccc(O)c(O)c1 | 0.794 µM (active) | 
16 | CC1(C)c2[nH]c3ccccc3c2C[C@H]2C(=O)N(Cc3ccccc3F)C(=O)N21 | 17.8 µM (active) | 
17 | O=C(CN1C(=O)c2ccccc2S1(=O)=O)Nc1ncc(Cl)cc1Cl | 3.16 µM (active) | 
18 | Cc1ccc(-n2ncc(C(=O)Nc3ccc(Cl)cc3)c2C2CCNCC2)cc1C | inactive | 
19 | C/C(=N\OCC(=O)N/N=C/c1ccccc1O)c1cccs1 | 12.6 µM (active) | 
20 | COc1ccc(N(C)S(=O)(=O)c2ccc(Cl)c(C(=O)NCCc3ccc(Cl)cc3)c2)cc1 | 14.1 µM (active) | 

Row | SMILES | Potency | activity change, negative = inhibition
21 | Cc1ccc(NC(=O)/C=C/c2ccc(S(=O)(=O)N3CCOCC3)cc2)cc1S(=O)(=O)N(C)C | 2.51 µM (active) | 
22 | O=C(CNC(=O)c1cccc(F)c1)N/N=C/c1cc(Br)ccc1OC(=O)/C=C/c1ccco1 | 4.47 µM (active) | 
23 | COc1ccc(-c2csc3ncnc(Sc4nnnn4C)c23)cc1 | 3.98 µM (active) | 
24 | NC(Cc1ccc(C(F)(F)F)cc1)c1csc(Nc2nccc(C(F)(F)F)n2)n1 (centres undefined) |  | -10.1% [at 11.4 µM]
25 | O=C1c2cccc3cc([N+](=O)[O-])cc(c23)C(=O)N1CCN1CCCC1 | 0.794 µM (active) | 
26 | Cc1ccc(/C=C2\SC(=S)N(CCCC(=O)Nc3ccccc3C(=O)O)C2=O)cc1 | 2 µM (active) | 
27 | CNC(=O)c1sc(N2N=C3/C(=C/c4ccccc4)CCCC3C2c2ccccc2)nc1C (centres undefined) | 7.94 µM (active) | 
28 | O=C(Cc1coc2cc3c(cc12)CCC3)OCC(=O)N1CCCC1=O | 15.8 µM (active) | 
29 | Cc1ccc(Nc2c(-c3ccccn3)nc3cccc(C)n23)cc1 | 3.55 µM (active) | 
30 | COC1=CC(=O)C=C(OC)C1(O)CC(C)=O | inactive | 
31 | Cc1ccc(Cc2cnc(NC(=O)/C(C#N)=C/c3ccc(-c4cccc([N+](=O)[O-])c4)o3)s2)cc1 | inactive | 
32 | CC1(C)c2[nH]c3ccccc3c2C[C@H]2C(=O)N(Cc3cccc(F)c3)C(=O)N21 | 20 µM (active) | 
33 | O=C(CCCOc1ccc(Cl)cc1Cl)N/N=C/c1ccccc1O | 2.51 µM (active) | 
34 | O=C(CSCC(=O)Nc1ccccc1)N/N=C/c1c(O)ccc2ccccc12 | 0.501 µM (active) | 
35 | CSc1sc(-c2nnc(SCC(=O)Nc3ccc(Cl)cc3)n2C)c2c1C=CCC2 |  | -19.8% [at 11.4 µM]
36 | CC(=O)Nc1ccc(C(=O)N/N=C/c2cc(Br)cc(Br)c2O)cc1 | 11.2 µM (active) | 
37 | Nc1c2ccccc2nc2ccccc12 | 4.47 µM (active) | 
38 | COc1ccc2nc(C)cc(SCC(=O)N/N=C/c3ccc(O)cc3O)c2c1 | 11.2 µM (active) | 
39 | O=C(N/N=C/c1ccc(O)cc1O)/C(=C/c1ccccc1)CCO | 1.78 µM (active) | 
40 | COc1ccc(C(=O)Cn2c(C(=O)/C=C/c3ccccc3)nc3ccccc32)cc1 |  | 92.9% [at 11.4 µM]

Row | SMILES | Potency | activity change, negative = inhibition
41 | O=C(/C=C/c1ccccc1Cl)c1ccccc(=O)c1O | inactive | 
42 | COC(=O)c1cc(NC(=O)c2cc(-c3ccc(C(F)(F)F)cc3)oc2C(F)(F)F)ccc1N1CCOCC1 | 22.4 µM (active) | 
43 | O=C(Cc1ccccc1)N/N=C/c1cc(Br)cc(Br)c1O | 2.51 µM (active) | 
44 | Cc1ccc(C2CC(=O)Nc3c2ccc2ccccc32)cc1[N+](=O)[O-] (centres undefined) | 17.8 µM (active) | 
45 | CCOC(=O)c1c(-c2ccccc2)oc2ccc(OCC(=O)NN)cc12 | 28.2 µM (active) | 
46 | CCn1cc(C(=O)NCCCN2CCCC(C)C2)c(=O)c2cc(S(=O)(=O)N3CCc4ccccc4C3)ccc21 (centres undefined) | inactive | 
47 | O=C(Nc1ccc(F)cc1)Nc1cc(OCC(F)(F)F)cc(OCC(F)(F)F)c1 | 3.98 µM (active) | 
48 | CCCCC(=O)NC(c1ccccc1)c1ccc2cccnc2c1O (centres undefined) | 3.98 µM (active) | 
49 | O=C(N/N=C/c1cc([N+](=O)[O-])ccc1O)c1cccc(N2CCCC2=O)c1 | 7.94 µM (active) | 
50 | O=C(NC1C=CS(=O)(=O)C1)c1sc2ccccc2c1Cl (centres undefined) |  | -11.1% [at 11.4 µM]
51 | CC(C)=C1SC(N2CCN(c3ccc(C)c(Cl)c3)CC2)=NC1=O |  | 103% [at 11.4 µM]
52 | Cc1nn(C)c(C)c1NC(=O)CSc1nc(Cc2ccccc2)nc2c1cnn2-c1ccccc1 |  | -7.1% [at 11.4 µM]
53 | NNC(=O)/C(=N/Nc1ccccc1)S(=O)(=O)c1ccc(Cl)cc1 | 3.55 µM (active) | 
54 | O=[N+]([O-])c1ccc(O)c2ncccc12 | 7.08 µM (active) | 
55 | COc1ccc(NC(=S)N(CCCN2CCOCC2)Cc2cn(C)c3ccccc23)cc1 | inactive | 
56 | CCc1ccc(/C=C/C(=O)c2cc(Br)ccc(=O)c2O)cc1 | inactive | 
57 | CC1(C)Cc2c(c(-c3ccco3)nc3sc4c(NCCN5CCOCC5)ncnc4c23)CO1 | inactive | 
58 | COc1cc(C(=O)NCc2ccncc2)cc(Br)c1OCc1ccccc1 | 3.98 µM (active) | 
59 | c1ccc2c(c1)C(=NC1CCCCC1)NC2=NC1CCCCC1 | inactive | 
